Data on 39 molecules can be found in PubChem BioAssay (NCATS).

Results filed as inconclusive are left out. A call without a number means that no potency is given here. The source made the active and inactive calls. Calls follow the shape of the full dose curve.

The target of this assay is Nucleoprotein (Lymphocytic choriomeningitis virus (strain Armstrong)) (UniProt P09992). Nature of the assay: qHTS for Inhibitors of the Functional Ribonucleoprotein Complex (vRNP) of Lymphocytic Choriomeningitis Arenaviruses (LCMV): LCMV Primary Screen - GLuc reporter signal (AID 1347086). Also: nearly all actives have a fitted effect of over 70% in size. Particulars: LCMV minigenome vRNP cell assay, Gaussia luciferase reporter; series mostly up to 57.5 µM. (In general: qHTS replaces the single test concentration by a dilution series.)
Chain of Nucleoprotein (Lymphocytic choriomeningitis virus (strain Armstrong)) (P09992 whole entry, looked up): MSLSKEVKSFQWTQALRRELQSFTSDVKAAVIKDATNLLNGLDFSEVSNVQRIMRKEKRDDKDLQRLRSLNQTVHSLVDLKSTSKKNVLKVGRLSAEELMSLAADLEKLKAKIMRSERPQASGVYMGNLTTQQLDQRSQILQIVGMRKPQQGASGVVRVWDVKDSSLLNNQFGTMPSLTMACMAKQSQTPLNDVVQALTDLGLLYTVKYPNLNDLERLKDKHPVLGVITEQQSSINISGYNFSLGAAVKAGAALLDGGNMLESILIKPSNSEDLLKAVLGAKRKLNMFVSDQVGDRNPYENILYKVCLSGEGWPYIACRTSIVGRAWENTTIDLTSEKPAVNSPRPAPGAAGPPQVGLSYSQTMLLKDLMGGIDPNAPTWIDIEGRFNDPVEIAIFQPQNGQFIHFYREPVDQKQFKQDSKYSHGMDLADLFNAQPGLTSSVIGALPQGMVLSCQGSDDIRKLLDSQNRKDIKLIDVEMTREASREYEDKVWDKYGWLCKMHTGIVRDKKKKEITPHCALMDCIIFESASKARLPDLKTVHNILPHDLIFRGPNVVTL
Consider `CCCCCCCCCCCC(C)=O`, for which the Potency entry was “inactive”.

Turning to `CC(C)(O[C@@H]1O[C@H](CO)[C@@H](O)[C@H](O)[C@H]1O)[C@@H]1CC=C(C(=O)O)CC1`, the Potency entry was “inactive”.

As to `O=C1/C(=C\c2ccc(O)c(O)c2)Oc2c1ccc(O[C@@H]1O[C@H](CO)[C@@H](O)[C@H](O)[C@H]1O)c2O`, the Potency result was “inactive”.

As to `O=c1cc(-c2ccccc2)oc2cc(O)ccc12`, the Potency entry is “inactive”.

On to `Cc1cc(O)c2c(c1O)C(=O)C(O)=C(O)C2=O`, for which the Potency result was “inactive”.

Take `CC1CCC(C(C)(C)S)C(=O)C1` (centres undefined): the Potency result was “inactive”.

Consider `COc1cc2c(cc1O)[C@@H]1Cc3cc(OC)c(OC)cc3C(C2)N1C`, for which the Potency entry was “inactive”.

For `COc1cc2cc(Oc3ccc4ccc(=O)oc4c3)c(=O)oc2cc1O[C@@H]1O[C@H](CO)[C@@H](O)[C@H](O)[C@H]1O`, the Potency result is “inactive”.

As to `O=c1c(O)c(-c2ccc(O[C@@H]3O[C@H](CO)[C@@H](O)[C@H](O)[C@H]3O)c(O)c2)oc2cc(O)cc(O)c12`, the Potency entry was “inactive”.

Turning to `Cc1ccccc1C(=O)c1ccc(Nc2ccc(Br)cc2N)cc1Cl`, the Potency entry is “inactive”.

`COc1c2n(C)ccc3c-2n(c(=O)c1=O)c1ccccc31`: the Potency entry was “inactive”.

As to `OCCNC1CCCc2c1[nH]c1ccc(-c3ccccc3)cc21` (centres undefined), the Potency entry is “inactive”.

Consider `O=C(O)c1cccc(Br)c1`, for which the Potency entry was “inactive”.

For `COc1n[nH]c2nncnc12`, the Potency result was “inactive”.

As to `CC1(C)C[C@H]2C3=CCC4[C@@]5(C)CC[C@H](O)[C@](C)(CO)C5CC[C@@]4(C)[C@]3(C)C[C@@H](O)[C@@]2(CO)[C@@H](O)[C@@H]1O` (some centres undefined), the Potency entry is “inactive”.

As to `COc1ccc(-c2cc(=O)c3c(O)cc(OC4OC(COC5OC(C)C(O)C(O)C5O)C(O)C(O)C4O)cc3o2)cc1O` (centres undefined), the Potency result is “inactive”.

Take `C=CCCCCCCCCCCCC(O)CC(O)COC(C)=O` (centres undefined): the Potency result is “inactive”.

As to `CC1=CC[C@@]23C[C@@H]1C(C)(C)[C@@H]2CC[C@H]3C`, the Potency result was “inactive”.

In the case of `CCCCC[C@H](O)C=C[C@H]1[C@H](O)CC(=O)[C@H]1CCCCCCC(=O)O`, the Potency result was “inactive”.

In the case of `NC1=NCCCC1`, the Potency result was “inactive”.

With `CC(O)C(C)O` (centres undefined), the Potency entry was “inactive”.

Consider `CCCC(=O)OCCC(C)CCC=C(C)C` (centres undefined), for which the Potency result was “inactive”.

As for `COc1cc2c(c(OC)c1OC)-c1c(cc3c(c1OC)OCO3)CC(C)C(C)(O)C2OC(=O)c1ccccc1` (centres undefined), the Potency entry is “inactive”.

Turning to `COC(=O)c1ccc(=O)c2nc3/c(=C/O)c(O)cc(=O)c3[nH]c12`, the Potency entry is “inactive”.

For `CSCC[C@@H](N)C(=O)O`, the Potency entry is “inactive”.

With `COc1cc(O)c2c(=O)c3c(O[C@H]4O[C@@H](CO)[C@H](O)[C@@H](O)[C@@H]4O)ccc(O)c3oc2c1`, the Potency entry was “inactive”.

`CC(=O)OCC(=O)[C@@]1(O)CC[C@H]2[C@@H]3CCC4=CC(=O)C=C[C@]4(C)[C@@H]3[C@@H](O)C[C@@]21C`: the Potency entry is “inactive”.

As to `CCC1(CC)C(=O)NC(=O)N(c2ccccc2)C1=O`, the Potency entry was “inactive”.

In the case of `COc1cc2c(c(OC)c1OC)-c1c(cc(OC)c(OC)c1OC)CC(C)C(C)C2` (centres undefined), the Potency entry is “inactive”.

`CCCO`: the Potency result is “inactive”.

For the molecule `COc1ccc(C[C@@H]2c3cc(O)c(OC)cc3CCN2C)cc1O`, the Potency result is “inactive”.

With `O=C(O)COc1ccc(Cl)cc1CO`, the Potency entry was “inactive”.

Regarding `CC(C)C1=CC2=CC[C@@H]3[C@](C)(CCC[C@@]3(C)C(=O)O)[C@H]2CC1`, the Potency entry was “inactive”.

For `CSC(=S)NCc1c[nH]c2ccccc12`, the Potency entry is “inactive”.

For `N#CC(=C(N)Sc1ccc(N)cc1)c1ccccc1C(F)(F)F`, the Potency result was “inactive”.

As for `Nc1nc2c(ncn2[C@@H]2O[C@H](CO)[C@@H](O)[C@@H]2O)c(=O)[nH]1`, the Potency entry was “inactive”.

Turning to `COc1ccc2[nH]cc(CCO)c2c1`, the Potency result is “inactive”.

Regarding `CC(C)=CCC[C@](C)(O[C@@H]1O[C@H](CO)[C@@H](O)[C@H](O)[C@H]1O)[C@H]1CC[C@]2(C)[C@@H]1[C@H](O)C[C@@H]1[C@@]3(C)CC[C@H](O[C@@H]4O[C@H](CO)[C@@H](O)[C@H](O)[C@H]4O[C@@H]4O[C@H](CO)[C@@H](O)[C@H](O)[C@H]4O)C(C)(C)[C@@H]3[C@@H](O)C[C@]12C`, the Potency result is “inactive”.

Regarding `CC(CCC(=O)O)C1CCC2C3CC(O)C4CC(O)CC[C@]4(C)C3CCC12C` (some centres undefined), the Potency entry is “inactive”.
